Data published in PubChem BioAssay AID2279 (Southern Research Specialized Biocontainment Screening …, 2010).
Measured potencies and affinities stand elsewhere. Activity calls are given as the source filed them. The rule behind the calls is not given here.

Experiment: HIV-1 Env-mediated cell fusion inhibitors, dose response, CCR5-tropic Env (AID 2279)
Settings: CCR5-tropic HIV-1 Env, reporter read-out; series mostly up to 50 µM

Structure (SMILES) | outcome
Cc1c(CC(=O)O)c(=O)oc2c(C)c3occ(-c4ccc(Br)cc4)c3cc12 | inactive
CCOc1cc(/C=C2\C(=N)N3N=C(S(C)(=O)=O)SC3=NC2=O)ccc1OCCOc1cccc(OC)c1 | inactive
O=C(CCN1C(=O)/C(=C/c2ccco2)SC1=S)Nc1ccc(C(=O)O)c(O)c1 | inactive
CCOc1ccc2nc(NC(=O)CSc3nc(-c4ccccc4)c(C#N)c(=O)[nH]3)sc2c1 | inactive
C=CC#CC[N+]1(CC#Cc2ccccc2)CCOCC1 | inactive
O=C(O)c1ccc(Nc2nc(-c3cc4ccccc4oc3=O)cs2)cc1O | inactive
COc1cc(/C=C2\C(=N)N3N=C(S(C)(=O)=O)SC3=NC2=O)cc(OC)c1OCCOc1ccc(C)cc1 | inactive
CC(c1ccccc1)N1C(=O)c2ccc(C(=O)Nc3ccccc3C(=O)O)cc2C1=O (centres undefined) | inactive
O=C(O)CN1C(=O)/C(=C\c2cc(Br)ccc2OCc2ccc([N+](=O)[O-])cc2)SC1=S | inactive
O=C(O)c1cccc(-n2cccc2/C=C2/NC(=O)N(c3ccc(Cl)cc3)C2=O)c1 | inactive
O=C(O)COc1ccccc1/C=N/Nc1ccc(S(=O)(=O)Nc2ccc(Cl)cc2)cc1[N+](=O)[O-] | inactive
Cc1cccc(S(=O)(=O)Nc2nc3ccccc3nc2Nc2cccc(C(=O)O)c2)c1 | inactive
O=C(Nc1ccc(C(=O)O)cc1)/C(=C\C=C\c1ccccc1)NC(=O)c1cccc(Br)c1 | inactive
O=C(O)c1[nH]c2ccccc2c1C(c1ccccc1)c1c(C(=O)O)[nH]c2ccccc12 | inactive
O=C(O)c1cc(-c2ccc(/C=N/Nc3ccc(Cl)cc3)o2)ccc1Cl | inactive
CC(Oc1ccc(Cl)cc1Cl)C(=O)Nc1ccc(S(=O)(=O)Nc2cnc3ccccc3n2)cc1 (centres undefined) | inactive
O=C(NCCc1ccccc1)c1ccc2c(=O)[nH]c3c(C(=O)NCC4CCCO4)sc(=S)n3c2c1 (centres undefined) | inactive

Structure (SMILES) | outcome
CCc1ccc(N=C2NC(=O)/C(=C/c3cc(Br)c(OCC(=O)O)c(OC)c3)S2)cc1 | inactive
O=C1N/C(=N\S(=O)(=O)c2ccccc2)S/C1=C\c1cc([N+](=O)[O-])ccc1O | inactive
COc1cc(/C=C2/C(=N)N3C(=NC2=O)SN=C3S(C)(=O)=O)ccc1OS(=O)(=O)c1ccccc1 | inactive
CCCCCc1c2c(cc(O)c1C(=O)O)OC(=O)c1c(cc(OC)cc1C(=O)CCCC)O2 | inactive
O=C(O)c1cccc2c(-c3ccccc3)c(-c3ccccc3)[nH]c12 | inactive
NS(=O)(=O)c1cc(C(=O)NC2CCSc3ccccc32)ccc1Cl (centres undefined) | inactive
COc1cccc(C2C3=C(N=c4s/c(=C\c5ccc(OCC(=O)O)cc5)c(=O)n42)c2ccccc2CC3)c1 (centres undefined) | inactive
CCc1ccc(S(=O)(=O)/N=C2\C=C(NS(=O)(=O)c3ccccc3)C(=O)c3ccccc32)cc1 | inactive
COc1cc(/C=C2\C(=N)N3N=C(S(C)(=O)=O)SC3=NC2=O)cc(OC)c1OCCOc1cccc(C)c1 | inactive
CCc1nnc(NS(=O)(=O)c2ccc(NC(=O)/C=C/c3ccccc3Cl)cc2)s1 | inactive
O=C1NN(c2ccccc2)C(=O)/C1=C\c1cccc(OC(=O)c2cccs2)c1 | inactive
COc1cc(/C=C2\C(=N)N3N=C(S(C)(=O)=O)SC3=NC2=O)cc(OC)c1OCCOc1ccccc1C | inactive
O=C1NN(c2ccc(Cl)cc2)C(=O)/C1=C\c1ccc(-c2cccc(C(=O)O)c2)o1 | inactive
CCCCCC#CCC#CCC#CCC#CCCCC(=O)O | inactive
Cc1ccc(Cl)cc1N1CCN(C(=O)Cc2c(C(=O)O)[nH]c3ccc(Cl)cc23)CC1 | inactive
CC(C)CS(=O)(=O)C1=NSC2=NC(=O)/C(=C\c3ccc(OC(=O)c4ccco4)cc3)C(=N)N21 | inactive
CCC(C)(C)C1CCc2c(sc(NC(=O)c3ccccc3C(=O)O)c2C#N)C1 (centres undefined) | inactive
